# Compounds with a hit are over-represented: about 19% of the library has one in this group of screens.
# HT1080-NT tox = kills 2HG-producing HT-1080-NT fibrosarcoma cells; Potency, µM (top dose mostly 46.1 µM), inactives show at the top dose activity, negative = less viability, most hits filed as cytotoxic; HT-1080-NT fibrosarcoma viability, CellTiter-Glo ATP luminescence, 48 h; 360,000 tested, 1.6% active; AID 686970;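 further: NT is the 2HG producing partner of a matched IDH1 knockdown line; potency means the concentration at half of the fitted maximal effect; 0% = DMSO-treated cells and -100% = media-only wells without cells; nearly all actives have a fitted effect of over 55% in size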
#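 HT-1080-NT; 750 cells/well; 5% FBS RPMI; 48 h compound, 37 degrees C; CellTiter-Glo luminescence; curve fitting and curve-class assignment.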
# TDP1 cell noCPT = qHTS for Inhibitors of human tyrosyl-DNA phosphodiesterase 1 (TDP1): qHTS in cells in absence of CPT; 420,000 tested, 15% active; Potency, µM (highest dose often 46.2 µM), for the others: top-dose activity change, negative = growth inhibition, usual class: inhibitors; DT40 Tdp1-/- hTDP1 cells, no CPT, ATP luminescence, 48 h; further: potency means the concentration at half of the fitted maximal effect; nearly all actives have a fitted effect of over 55% in size
#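 Cells were dispensed at 400 per well, compounds added by pin tool, plates incubated ≥48 hr at 37 °C, then CellTiter-Glo added for 30 min at room temperature before luminescence reading. Line: DT40 Tdp1-/- complemented with hTDP1; camptothecin omitted.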
# DT40 TDP1 CPT = DT40-hTDP1 cell growth loss with CPT | 420,000 tested, 12% active | Potency, µM (highest dose often 46.2 µM), for the others: at the top dose activity change, negative = growth inhibition, usual class: inhibitors | AID 686979 | chicken DT40 Tdp1-/-;hTDP1 cells + 20 nM CPT, ATP luminescence, 48 h; further: potency means the concentration at half of the fitted maximal effect; nearly all actives have a fitted effect of over 55% in size
#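 Chicken DT40 Tdp1-/- cells stably complemented with human TDP1 were seeded at 400 cells/well in medium containing 20 nM camptothecin, exposed to pin-transferred compounds, and grown at 37 °C for at least 48 hr. Viability was read as ATP luminescence.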
# HT1080 IDH1KD tx = HT-1080 IDH1 knockdown cell toxicity (counter line) | 360,000 tested, 2% active | Potency, µM (doses to about 46.1 µM), for the others: at the highest dose activity, negative = toxicity, usual class: cytotoxic | HT-1080 IDH1 knockdown viability, ATP luminescence, 48 h;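 further: potency means the concentration at half of the fitted maximal effect; 0% = DMSO wells and -100% = cell-free medium wells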
#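 IDH1KD HT-1080 cells, 750/well, RPMI + 5% FBS; compound pinned after 2 h settling; 48 h, 37 °C; CellTiter-Glo luminescence; % activity normalised to DMSO and no-cell wells; curves fitted, classed by r2 and efficacy.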
# IL1B secr inh = blocks inflammasome-driven IL-1 beta release; THP-1 LPS/ATP IL-1B secretion, AlphaLISA, 16 h; hits give low values; activity change, % at 57.5 µM; 360,000 tested, 4.7% active; in the data active means activity change below about -50%; inconclusive means mostly about -30% to -49%
#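 THP-1 cells pretreated 1 hr with compounds (up to 57.5 uM final), then stimulated with LPS (250 ng/mL final) plus ATP (1.25 mM final); secreted IL-1B measured by AlphaLISA after 16 hr, decreased signal indicating inhibition.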
# * hit, by the source's call; i = inactive; ? = inconclusive; / = no result shown; [ ] = dose if it differs, or a comment. Unless noted, the call rests on the fitted dose curve; in most records, active means well fitted curve in the direction sought with a large enough effect; inconclusive means small, poorly fitted or top-dose-only effect, or another doubt; inactive means no such curve, though single readings can be large; an effect the other way counts as inactive or inconclusive. Unless noted, on the % scale 0 is the no-effect control and ±100 the full control effect.
SMILES,HT1080-NT tox,TDP1 cell noCPT,DT40 TDP1 CPT,HT1080 IDH1KD tx,IL1B secr inh
O=C(Nc1cccc(C(F)(F)F)c1)Nc1ccc(N2CCCC2)c(S(=O)(=O)Nc2ccccc2Cl)c1,?,2.9µM*,3.3µM*,8.2µM*,-71*
Cc1ccccc1C1CC(=O)NC2=C1C(=O)CCC2 (configuration not stated),2%,-2%,5%,13%,-4
COC1OC2COC(c3ccccc3)OC2C(O)C1NC(C)=O (configuration not stated),-2%,-9%,9%,2%,15
Cc1ccc(S(=O)(=O)N2[C@H](CC(=O)c3cccs3)OC[C@@H]2C(C)C)cc1,?,18µM*,?,?,30
Cc1nc2c(-c3ccc(F)cc3)c(C)nn2c(C)c1CCC(=O)Nc1ccc(F)cc1F,-9%,-21%,-19%,-3%,-17
CC1CN(C2CCN(C(=O)c3ccccc3)CC2)CC(C)O1 (configuration not stated),19%,-1%,-11%,4%,-14
Cc1noc(/C=C/c2ccccn2)c1[N+](=O)[O-],-15%,21µM*,?,?,-51*
O=C(CNc1cc(S(=O)(=O)N2CCOCC2)ccc1N1CCCC1)NCc1ccco1,14%,-4%,-10%,11%,9
Cc1ccc(S(=O)(=O)N2CCN(C(=O)N(C)C)CC2)cc1,-18%,14%,-23%,2%,-2
O=C(NC(CSCc1ccccc1)C(=O)N/N=C/c1ccc(O)cc1O)c1ccc([N+](=O)[O-])cc1 (configuration not stated),2.8µM*,4.5µM*,7.1µM*,0.89µM*,113
COc1ccc(OC)c(S(=O)(=O)N2CCC(C(=O)NCC3CCCO3)CC2)c1 (configuration not stated),-2%,-24%,-14%,-2%,7
O=C(NC1CCCCCC1)c1c2c(nc3ccccc13)CCN(Cc1ccccc1)C2,14%,29µM*,18µM*,16%,-3
CCOC(=O)C(/C=C(\C#N)C(=O)OCC)=C(/N)N1CCN(c2ccc(Cl)cc2)CC1,-3%,16µM*,-15%,-10%,-8
CCCCCC1CCC(C(=O)N2CCOCC2)CC1 (configuration not stated),10%,-15%,-2%,24%,-5
CCCCN(C)CCNC(=O)c1c2c(nc3ccccc13)C(=O)N(C1CCCCC1)C2,/,-28%,-21%,/,/
O=C(Nc1ccc(S(=O)(=O)N2CCCC2)cc1)c1cc(F)c(F)cc1Cl,-7%,?,?,-6%,i
COC(=O)c1ccc(CN2CCN(C3CCCC3)C(CCO)C2)cc1 (configuration not stated),17%,-7%,0%,4%,18
CC(C)(CO)Cc1cc(C(C)(C)C)c(O)c(C(C)(C)C)c1,?,?,18µM*,?,3
COC(=O)CC1COc2ccccc2N1S(=O)(=O)c1ccc(Br)cc1 (configuration not stated),-10%,?,?,8%,17
N#Cc1cccc(C(=O)N(CCc2ccccc2)Cc2cccs2)c1,-7%,26µM*,?,-13%,-5
O=C(c1c(F)cccc1F)N1CCN(c2cccc(C(F)(F)F)c2)CC1,10%,?,?,1%,-29
COc1ccc(NC(=O)C2Cc3c(-c4ccc(Cl)cc4)ccnc3O2)cc1OC (configuration not stated),-7%,18µM*,?,?,-16
COc1cccc(-c2nnc(SCCC(=O)O)n2C)c1,7%,2%,5%,4%,-8
CCc1ccc(NC(=O)Cn2nnc(C(=O)Nc3cc(C)ccc3OC)c2N)cc1,/,-28%,-29%,/,/
CC(=O)Nc1ccc(-c2ccnc3c2CC(C)(C(=O)Nc2ccccc2)O3)cc1 (configuration not stated),?,18µM*,21µM*,?,-24
SMILES,HT1080-NT tox,TDP1 cell noCPT,DT40 TDP1 CPT,HT1080 IDH1KD tx,IL1B secr inh
CCCN1C(=O)c2[nH]nc(-c3ccccc3)c2C1c1cccc(O)c1 (configuration not stated),/,23µM*,18µM*,/,/
O=C1NC(=S)S/C1=C\c1ccc(SCc2ccccc2)o1,-13%,?,-16%,-16%,5
O=[N+]([O-])c1ccccc1S(=O)(=O)NCCC1=CCCCC1,12%,21µM*,18µM*,7%,-26
COc1ccccc1-c1cc(-c2ccccc2)nc(SC(C(N)=O)c2ccccc2)c1C#N (configuration not stated),?,23µM*,?,?,15
CCc1nc2ccc(C(=O)N3CCN(S(=O)(=O)CC)CC3)cn2c1N(C)CCC(C)C,-2%,?,?,6%,1
Cc1ccc(NC(=O)c2nc[nH]c2C(=O)Nc2ccc(C)cc2)cc1,1%,7.3µM*,10µM*,12%,-2
O=C1NC(=O)/C(=C\c2cn(CC(=O)N3CCOCC3)c3ccccc23)S1,5%,3%,10%,4%,3
C=CCN1C(=O)/C(=N/n2cnnc2)c2ccccc21,1%,4.6µM*,5.8µM*,5%,58
CCOC(=O)c1c(/N=C/C2=C(O)CC(C)(C)CC2=O)sc(C)c1C,11%,-1%,-19%,9%,3
CN(CC(=O)Nc1ccc(Cl)c(C(F)(F)F)c1)C(=O)COc1cccc2cccnc12,-2%,?,?,-6%,-7
Cc1noc(C)c1-c1cc(Nc2ccc(F)cc2)ncn1,/,-18%,-28%,/,/
CC(C)OC(=O)c1c2c(n3ccccc13)C(=O)c1ccccc1C2=O,5%,13µM*,15µM*,0%,0
Cc1cc(NC(=O)c2oc3ccccc3c2C)ccc1-n1cnnn1,?,23µM*,18µM*,3%,/
O=c1c(Br)ccc(Br)cc1Br,3.7µM*,0.065µM*,0.029µM*,5.2µM*,-100*
Cc1nnc(C)n1N,20%,-22%,-4%,18%,4
COc1ccc2c(c1)CCC1C2=NN(/C(C)=C\C(C)=O)C1c1ccc(F)cc1 (configuration not stated),0%,?,18µM*,-1%,6
CCCCn1c(N)c(N(CC(C)C)C(=O)c2ccc(OCC3CCCO3)cc2)c(=O)[nH]c1=O (configuration not stated),-5%,-14%,-5%,-3%,-7
COc1ccc(-n2nc(C(=O)N3CCN(c4ccccc4OC)CC3)c3c4ccccc4n(C)c3c2=O)cc1Cl,/,-25%,-19%,/,/

# High-throughput results as filed in PubChem BioAssay.
